In the supplement of paper PMC8540655:
Unmarked numbers belong to inactive results.

Tested on: Aedes aegypti larvae
Assay: larval motility relative to same well at 0 h (fraction); higher = more motile (less active compound), active = 0.4 or less
Settings: 10 µM
How it was run: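 Aedes aegypti larvae were hatched at 25 °C in pond salt solution with yeast, collected after 18–24 h, and dispensed at about 10 per well (100 µL) in 96-well plates. Compounds were tested at 10 µM in 1% v/v DMSO, and each plate carried solvent and larvicide control wells. INVAPP movies of 200 frames at 100 ms intervals were recorded at 0, 2 and 24 h, and each value is the median of three independent larval batches. Relative motility is each well's score divided by that same well's starting score.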

| Compound | larval motility (2 h) | larval motility (24 h) |
| --- | --- | --- |
| CC(C)(C)c1cccc(-c2nc3cc(C(=N)N)ccc3[nH]2)c1O | 1.04 | 0.466 |
| NC(=O)c1ccc(I)c([N+](=O)[O-])c1 | 0.749 | 0.429 |
| COc1ccc(CNC(=O)C(NS(=O)(=O)c2ccc3nc(C)sc3c2)C(C)C)cc1 (stereo not given) | 0.329 (active) | 0.365 (active) |
| O=C(Cn1cnc2ccccc2c1=O)Nc1ccccc1 | 0.554 | 0.782 |
| CC(=O)Oc1ccccc1C(=O)Nc1ncc([N+](=O)[O-])s1 | 1.58 | 0.824 |
| CC(Oc1ccc(Cl)cc1Cl)C(=O)NCc1ccc2c(c1)OCO2 (stereo not given) | 0.508 | 0.902 |
| O=C(Nc1ccc(N2CCN(C(=O)c3ccccc3)CC2)cc1)c1ccc2c(c1)OCO2 | 0.946 | 0.971 |
| NC(=O)c1[nH]c2ccc(S(N)(=O)=O)cc2c1-c1ccccc1 | 0.832 | 1.05 |
| O=C(CCCC(F)(F)F)N1CCC(c2nc(-c3nccs3)no2)CC1 | 0.824 | 1.08 |
| COC(=O)Nc1nc2c(C)cccc2[nH]1 | 0.678 | 0.778 |
| CCCCSc1nc(N)c2[nH]c(=O)c(=O)n(Cc3ccccc3)c2n1 | 0.896 | 1.51 |
| CCC(CC)[C@H](NC(C)=O)[C@@H]1[C@H](O)[C@@H](C(=O)O)C[C@H]1NC(=N)N | 0.729 | 1.91 |
| CCCCOC(=O)Nc1cc2nc(C3CCCCC3)[nH]c2cc1N(CC)CC | 0.544 | 0.594 |
| CNC(=O)C1O[C@@H](n2cnc3c(NCc4cccc(I)c4)nc(Cl)nc32)[C@H](O)[C@@H]1O (stereo not given in full) | 0.688 | 0.817 |
| O=C(NCc1ncc(C(F)(F)F)cc1Cl)c1c(Cl)cccc1Cl | 1.3 | 1.42 |
| NC(=O)c1nccn([C@@H]2O[C@H](CO)[C@@H](O)[C@H]2O)c1=O | 0.824 | 1.16 |
| Cc1onc(-c2ccccc2Cl)c1C(=O)N[C@@H]1C(=O)N2[C@@H]1SC(C)(C)[C@@H]2C(=O)O | 1.22 | 1.24 |
| N=c1n(CCN2CCCCC2)c2ccccc2n1CC(O)COc1ccc(Cl)cc1Cl (stereo not given) | 1.02 | 0.502 |
| C=C(C)[C@@H]1CC[C@]2(C(=O)O)CC[C@]3(C)[C@H](CC[C@@H]4[C@@]5(C)CC[C@H](O)C(C)(C)[C@@H]5CC[C@]43C)[C@@H]12 | 1.08 | 1.18 |
| COc1ccc(C2CNC(=O)C2)cc1OC1CCCC1 (stereo not given) | 0.834 | 0.959 |
| CC[C@H]1OC(=O)[C@H](C)[C@@H](O[C@H]2C[C@@](C)(OC)[C@@H](O)[C@H](C)O2)[C@H](C)[C@@H](O[C@@H]2O[C@H](C)C[C@H](N(C)C)[C@H]2O)[C@](C)(O)C[C@@H](C)C(=O)[C@H](C)[C@@H](O)[C@]1(C)O | 1.03 | 0.824 |
| Clc1cccc(-c2nnc(-c3ccccc3)o2)c1 | 0.402 | 0.691 |
| CCCCCCCCC(CP(=O)(O)C(C)N)C(=O)O (stereo not given) | 0.654 | 1.09 |
| Oc1c(C(Nc2nc3ccccc3s2)c2ccc(OC(F)F)cc2)ccc2cccnc12 (stereo not given) | 0.53 | 1.26 |
| COc1ccc(COc2cc3oc(=O)c4cc(C(C)O)ccc4c3cc2OC)cc1 (stereo not given) | 1.02 | 1.2 |
| N=C(N)c1ccc(COc2ccc(Cl)cc2)cc1 | 1.16 | 0.589 |
| CCNC(=O)Nc1cn2c(-c3ncc(CC)cn3)cc(-c3cccnc3)cc2n1 | 0.892 | 0.894 |
| C[C@H]1[C@@H](c2cccc(C(F)(F)F)c2)OC(=O)N1C(=O)NCc1cncc2ccccc12 | 0.716 | 0.359 (active) |
| COc1ccccc1NC(=O)c1ccccc1Sc1ccc([N+](=O)[O-])cc1 | 0.911 | 0.861 |
| O=S(=O)(Nc1ccc(-n2cccc2)cc1)c1ccc(Cl)c(Cl)c1 | 1.06 | 0.808 |
